According to PubChem BioAssay AID488969 (Vanderbilt High Throughput Screening Facility, 2010):
Whole data set: some 110,000 compounds, median “z-score” near -0.1, cut for the highest 2% near 2. Many of the other results were omitted from the sample, so the highest values are more common in it than they were. Calls of active or inactive are those of the source.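 Rule for the calls: active = z-score in the third read window above 3 or below -3; inactive = the rest.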

target: Metabotropic glutamate receptor 8 (Rattus norvegicus) (UniProt P70579); assay: mGluR8 Gi/Go-coupled signaling modulation – cell-based, rat, thallium flux, HTS, primary screen (AID 488969); conditions: HEK293 rat mGluR8, GIRK (G protein-gated inwardly rectifying potassium channel) thallium flux, FluoZin2; at 10 µM; stronger effect = higher value; submaximal glutamate (EC20) added with thallium
Sequence (P70579 whole entry, looked up): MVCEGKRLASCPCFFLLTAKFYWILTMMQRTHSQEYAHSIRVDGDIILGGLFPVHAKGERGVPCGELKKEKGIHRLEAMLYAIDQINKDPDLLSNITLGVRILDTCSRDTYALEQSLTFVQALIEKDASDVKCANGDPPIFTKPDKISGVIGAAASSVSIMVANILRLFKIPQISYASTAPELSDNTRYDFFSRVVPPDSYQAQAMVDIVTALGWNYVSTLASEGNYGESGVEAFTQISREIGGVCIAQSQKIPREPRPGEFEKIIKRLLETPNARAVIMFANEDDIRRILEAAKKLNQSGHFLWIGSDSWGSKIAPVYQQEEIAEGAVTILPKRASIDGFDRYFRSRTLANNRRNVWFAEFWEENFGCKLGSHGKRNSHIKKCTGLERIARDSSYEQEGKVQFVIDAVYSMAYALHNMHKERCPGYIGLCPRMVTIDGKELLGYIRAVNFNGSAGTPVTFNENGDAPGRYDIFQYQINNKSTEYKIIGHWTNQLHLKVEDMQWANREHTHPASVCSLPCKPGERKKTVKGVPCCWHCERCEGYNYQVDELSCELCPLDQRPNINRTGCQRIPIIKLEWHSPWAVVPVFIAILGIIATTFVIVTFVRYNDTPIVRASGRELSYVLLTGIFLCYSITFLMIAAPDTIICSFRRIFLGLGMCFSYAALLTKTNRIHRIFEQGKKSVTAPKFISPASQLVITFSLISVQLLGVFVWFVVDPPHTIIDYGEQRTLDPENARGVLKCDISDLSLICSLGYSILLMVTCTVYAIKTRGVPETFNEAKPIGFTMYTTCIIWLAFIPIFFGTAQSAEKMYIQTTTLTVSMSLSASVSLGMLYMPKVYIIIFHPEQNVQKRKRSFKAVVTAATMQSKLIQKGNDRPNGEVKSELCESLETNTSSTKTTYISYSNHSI

Row | SMILES | z-score
1 | COC(=O)c1ccc(CSc2nnc(Nc3ccc(OC)cc3)s2)o1 | 0.755
2 | C=C(C)c1cccc(C(C)(C)NC(=O)Nc2ccc(C)cn2)c1 | -0.34
3 | CCCN(C(=O)CSc1cc(-c2ccccc2)c2ccc(OC)cc2n1)C1CCS(=O)(=O)C1 (configuration not stated) | -0.403
4 | CC(C)Cn1c(=O)c(C2=NS(=O)(=O)c3ccccc3N2)c(O)c2ccccc21 | 5.83 (active)
5 | CCCN1C2CCCC1CC(NC(=O)Nc1ccc(C(C)C)cc1)C2 (configuration not stated) | 0.407
6 | CNC(=S)Nc1ccc(OC)c(OC)c1 | 0.0698
7 | N=c1oc2ccccc2cc1-c1nc(-c2ccc(Cl)cc2)cs1 | -0.248
8 | Clc1ccc(Cc2ccc(Cl)nn2)c(Cl)c1 | -0.119
9 | Cc1ccc(N(C(=O)c2csnn2)C(C(=O)NC(C)(C)C)c2ccncc2)cc1 (configuration not stated) | -0.134
10 | O=C(COc1ccc(Br)cc1CO)Nc1ccccc1 | -0.336
11 | S=C(NCCc1ccccc1)N/N=C/c1ccccc1Cl | 0.283
12 | Cc1sc2ncnc(N3CCOCC3)c2c1C | -0.134
13 | O=C(NC(=S)Nc1ccc2c(c1)OCCO2)c1ccccc1 | 2.12
14 | Cc1ccc(S(=O)(=O)Nc2cccc3cccnc23)cc1 | -0.731
15 | O=C(NNC1=NCCCCC1)c1ccccc1 | -0.78
16 | CCCCCNCc1ccc(Br)cc1 | -0.224
17 | COc1ccc2cc(Br)ccc2c1CC(=O)NC1CC(C)(C)NC(C)(C)C1 | 3.91 (active)
18 | CCCCN(CCCC)CCn1cnc2c([nH]c3ccc(OC)cc32)c1=O | 0.258
19 | COC(=O)CNC(=O)CN1C(=O)N(c2ccc(Cl)cc2)C(N(O)C(=O)Nc2ccc(Cl)cc2)C1(C)C (configuration not stated) | 0.0314
20 | Cc1cc(C(=O)CSc2n[nH]c(N)n2)c(C)n1-c1ccc(F)cc1 | -0.628
21 | O=C(CSc1ncccn1)N/N=C/c1cccc([N+](=O)[O-])c1 | 1.35
22 | Cc1cc(C)n(S(=O)(=O)c2ccc(C(C)(C)C)cc2)n1 | -1.41
23 | c1ccc(-c2oc3ncnc(NCCN4CCOCC4)c3c2-c2ccccc2)cc1 | -0.115

Row | SMILES | z-score
24 | O=c1[nH]c2cccnc2n1Cc1ccco1 | 0.26
25 | CC1CCCCN1CC(=O)Nc1ccc(Oc2ccccc2)cc1 (configuration not stated) | 3.58 (active)
26 | CCn1c(SCC(=O)NC2CCCCC2C)nnc1-c1ccc(OC)cc1 (configuration not stated) | 0.074
27 | Cc1cccc(NC(=S)NC(=O)c2ccco2)n1 | 3.93 (active)
28 | CCN1CCN(c2ccc(NC(=O)CCc3c(C)nc4c(-c5ccccc5)c(C)nn4c3C)cc2)CC1 | 3.06 (active)
29 | Clc1cccc(-c2cc3nc4c(c(N5CCN(c6cnccn6)CC5)n3n2)CCCC4)c1 | -0.109
30 | Cn1c(NC(=O)c2cccs2)c(-c2cccs2)c(=O)c2ccccc21 | 0.899
31 | Cc1ccc(S(=O)(=O)NCCCCCC(=O)N(C)C)cc1 | 2.19
32 | COc1ccccc1NC(=S)NCc1ccc2c(c1)OCO2 | -0.0224
33 | O=c1oc2ccccc2c(Nc2cccc3ccccc23)c1[N+](=O)[O-] | -0.861
34 | CCOc1ccc(C(=O)NC(Cc2ccccc2)C(=O)OC)cc1 (configuration not stated) | -0.262
35 | Cc1c(Br)c([N+](=O)[O-])nn1C(C)C(=O)NCc1cccs1 (configuration not stated) | -0.152
36 | CCOc1ccc(NC(=O)CSc2nnc(CCNC(=O)c3ccc(OC)cc3)n2CC)cc1 | -0.0739
37 | CC1CC(C)CN(C(=S)Nc2ccc(SC(F)F)cc2)C1 (configuration not stated) | 6.63 (active)
38 | OCCCc1nc2n(n1)C(c1cccs1)C=C(c1ccccc1)N2 (configuration not stated) | 2.68
39 | Cc1noc2c1C(c1ccc(N(C)C)cc1)C1=C(CC(C)(C)CC1=O)N2 (configuration not stated) | -0.142
40 | Cc1ccc(NC(=S)N2CCN(Cc3ccc4c(c3)OCO4)CC2)c(C)c1 | -0.407
41 | Cc1sc2ncnc(SCC(=O)N3CCCC3)c2c1C | 0.342
42 | CCc1ccccc1N(C)C(=O)CCc1nc(-c2ccc(C)cc2)no1 | 2.44
43 | COC(=O)CSc1nc(NC#N)nc(NC(C)C)n1 | -0.00648
44 | CCc1nnc(NC(=O)CN2CCN(c3cccc(OC)c3)CC2)s1 | 0.136
45 | COC(=O)c1sccc1NC(=O)CSc1ccc(Cl)cc1 | 0.289
46 | COc1ccc2nc(N=Nc3ccc(O)c4ccccc34)sc2c1 | 5.85 (active)

Row | SMILES | z-score
47 | CC(C)(C)CC(C)(C)NC1=CC(=O)OC12CCCCC2 | -0.189
48 | CCN(CC)CCCNC(=O)c1cc(-c2ccc(O)cc2)on1 | 0.686
49 | COC(=O)C1=C(C)N(CCc2ccc(OC)cc2)C(=O)C1 | 2.28
50 | O=C(C(=O)N1CCCc2ccccc21)N1CCCc2ccccc21 | 0.0396
51 | CCCCNC(=S)N=Nc1c(O)n(Cc2ccccc2)c2ccccc12 | 3.24 (active)
52 | Cn1c(SCCOc2ccccc2Cl)nnc1-c1cccs1 | -0.314
53 | Cc1nnc(SCC(=O)NN2C(=O)NC3(CCCCC3)C2=O)s1 | -0.0833
54 | Cc1nc2ccccn2c1C(=O)NN | 2.34
55 | CCOC(=O)CSc1cc(CS(=O)(=O)c2ccccc2)nc(-c2ccccc2)n1 | -0.223
56 | Nc1cc(=O)[nH]c(=O)n1Cc1ccco1 | 0.299
57 | CCOC(=O)NC(Nc1ccc(S(N)(=O)=O)cc1)(C(=O)OCC)C(F)(F)F (configuration not stated) | 0.00287
58 | O=C(NC(=S)N1CCN(Cc2ccccc2)CC1)c1ccccc1 | 6.31 (active)
59 | S=c1nc(-c2ccccc2)oc2c1CCCC2 | -0.0866
60 | Cc1cc(C(=O)NCc2ccccc2F)cs1 | -0.288
61 | CC(=O)c1cc2c(cc1NC(=O)c1cc3nc(C(C)C)cc(C(F)(F)F)n3n1)OCO2 | -0.248
62 | CN(C(=O)c1ccc2c(c1)C(=O)N(CCC1=CCCCC1)C2=O)C1CCCCC1 | 0.422
63 | COCCCNCCCOc1ccc(C)cc1Br | -0.00352
64 | Cc1ccc2c(c1)c(=O)c(Br)c(C)n2Cc1ccccc1 | -0.0481
65 | Cc1cc(C)cc(C(=O)OCC(=O)Nc2cccc(S(=O)(=O)NC3=NCCCCC3)c2)c1 | 0.0544
66 | CC(C)OC(=O)n1c(=S)oc2ccccc21 | -0.00387
67 | COc1cc(S(=O)(=O)N(Cc2ccccc2)Cc2ccccn2)ccc1-n1cnnn1 | -0.0596
68 | COc1cccc(NC(=O)N(Cc2cc3cc(C)cc(C)c3[nH]c2=O)CC2COCCO2)c1 (configuration not stated) | -0.438
69 | CCOc1ccc(NC(=O)CSc2nccn2C)cc1 | -0.0963

Row | SMILES | z-score
70 | CSCSC1=C(C#N)C(c2ccc(Cl)cc2)C(C(C)=O)=C(C)N1 (configuration not stated) | 3.87 (active)
71 | COCCSc1nnc(-c2cccc(C#N)c2)n1C | 2.31
72 | O=C(NC(=S)N1CCN(c2ccc([N+](=O)[O-])cc2)CC1)c1ccc(F)cc1 | 9.01 (active)
73 | CC(C)Oc1cccc(C(=O)NC(=S)Nc2ccccc2)c1 | 3.26 (active)
74 | COc1ccc(CCNC(=S)NC(=O)c2ccccc2)cc1OC | 0.202
75 | O=C(O/N=C\c1ccc(N2CCCCC2)c([N+](=O)[O-])c1)c1cccc(Cl)c1 | -0.494
76 | COc1ccc(C2c3c(ncn(CCN4CCOCC4)c3=N)Oc3ccc4ccccc4c32)cc1OC (configuration not stated) | 0.922
77 | O=C(CSc1ncnc2sc3c(c12)CCCC3)N1CCC(c2noc3ccc(F)cc23)CC1 | 0.658
78 | CN(C)CCN1C(=O)c2oc3ccccc3c(=O)c2C1c1cccc(Br)c1 (configuration not stated) | 0.553
79 | CC(=O)N1CCN=C1SCc1ccc(Br)cc1 | 2.58
80 | Cc1nnc(NC(=O)c2cccc(S(=O)(=O)N3CCc4ccccc43)c2)s1 | 0.437
81 | COCCNC(=O)Nc1ccc2nc(-c3cccs3)c(-c3cccs3)nc2c1 | -0.235
82 | Cc1ccc(-c2nnc3n2CCCCC3)cc1 | 0.0634
83 | CO/N=C/c1ccc(Sc2ccccc2)c([N+](=O)[O-])c1 | -0.0163
84 | CCCC(=O)Nc1cccc(NC(=S)NC(=O)C(C)Oc2ccc(Cl)cc2Cl)c1 (configuration not stated) | -0.0105
85 | CCC(C)Nc1nc(CN2CCOCC2)nc2sc3c(c12)CCC3 (configuration not stated) | -0.57
86 | Cc1ccc(NC(=O)C2CCCN(S(=O)(=O)c3cnc[nH]3)C2)cc1F (configuration not stated) | -0.00916
87 | COc1cc(/C=N/O)c(Br)cc1OCC(=O)Nc1ccccc1C | -0.175
88 | COc1ccc(OCc2nc(N)nc(Nc3ccc(C)cc3)n2)cc1 | 0.32
89 | COc1cc2nc(-c3ccc(Br)o3)oc(=O)c2cc1OC | -1.58
90 | O=c1c2cc3c(cc2[nH]c(=S)n1Cc1ccco1)OCO3 | 2.77
91 | O=C(Nc1ccc2oc(=O)ccc2c1)c1cc2ccccc2o1 | -1.25
92 | Cc1ccc(CN2C(=O)CCSc3ccc(Cl)cc32)cc1 | -0.054

Row | SMILES | z-score
93 | Cc1csc(NC(=O)CSc2nc3ccccc3s2)n1 | -0.293
94 | O=C(O)c1ccc(N2C(=O)c3cccc(Oc4ccc(Cl)cc4)c3C2=O)cc1 | 0.79
95 | CCS(=O)(=O)N1CCN(C(=O)C(c2ccccc2)c2ccccc2)CC1 | -0.138
96 | Fc1ccc(CNC(=S)Nc2ccc(Cl)cc2Cl)cc1 | 0.134
97 | CN(C)c1ncnc2c1ncn2C1OC(CO)C(O)C1O (configuration not stated) | -0.162
98 | O=C(Nc1cccc(F)c1)NC1CCCCC1 | 0.258
99 | O=C(CSc1nnc(NC(=O)C2CCC2)s1)Nc1ccc(N2CCOCC2)cc1 | -0.322
100 | c1ccc(-c2nc(-c3ccncc3)no2)cc1 | -0.104
101 | O=C(CSc1nnnn1-c1cccc(F)c1)Nc1nc2ccccc2s1 | -0.0501
102 | CN1/C(=C\C(=S)NC(=O)c2cccc(Br)c2)C(C)(C)c2ccccc21 | -0.0589
103 | O=C(NC(=S)NCc1ccccc1)c1ccccc1F | 1.93
104 | CCSC1=N/C(=C\c2ccc(OC)cc2)C(=O)N1 | -0.286
105 | Cc1cccc(N2C(=O)CS/C2=N\NC(=O)c2ccc(Br)cc2)c1C | 1.16
106 | O=C(CN1C(=O)c2cccc3cccc1c23)Nc1ccc(S(=O)(=O)N2CCOCC2)cc1 | -0.376
107 | CCC(=O)Nc1ccc(Cl)c(NC(=O)C(C)C)c1 | 0.418
108 | O=C(NCc1ccc(-c2nc3ccccc3s2)cc1)c1ccc(Br)o1 | -0.21
109 | CCNC(=S)Nc1cc(Cl)ccc1Oc1ccccc1 | 0.269
110 | COC(=O)Cn1c(=NC(=O)c2ccc(OC)c(OC)c2)sc2cc(OC)ccc21 | -0.167
111 | Cc1ccc(-c2noc(CCC(=O)NCCN3CCN(Cc4ccccc4)CC3)n2)cc1 | -0.696
112 | O=C(NCc1cccnc1)c1ccccc1[N+](=O)[O-] | -0.0931
